Rows were chosen to be rich in hits. Some 11% of all compounds tested hit in one or more screens of this group.
HEK cytotox = HEK 293 cell cytotoxicity; HEK 293 viability, ATP luminescence (CellTiter-Glo), 48-72 h; AID 1345083; hit rate 6.6% among 94,000; Potency, µM (series often up to 115 µM), actives largely listed as inhibitors; further: nearly all actives have a fitted effect of over 60% in size
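250 HEK 293 cells/well; compound by pintool; incubated 48 or 72 hr at 37 degree Celsius; CellTiter-Glo added, 10 min RT, luminescence imaged.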
NIH3T3 tox = kills NIH 3T3 cells; NIH 3T3 viability, CellTiter-Glo ATP luminescence, 48-72 h; Potency, µM (highest dose often 96.7 µM), actives largely listed as inhibitors; hit rate 4.3% among 94,000; AID 1345082; further: nearly all actives have a fitted effect of over 55% in size
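Cells were seeded at 400 per well, treated with pin-transferred compound, and kept 48 or 72 hr at 37 °C before CellTiter-Glo addition and luminescence imaging of cellular ATP.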
FLuc inh-1 = inhibitors of firefly (Photinus pyralis) luciferase. P08659. purified P. pyralis luciferase, luminescence, biochemical. Potency, µM (top dose mostly 115 µM), actives largely listed as inhibitors. hit rate 2.5% among 76,000; further: nearly all actives have a fitted effect of over 65% in size
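Luminescence read by CCD imaging after purified firefly luciferase (10nM final) was added to substrate buffer holding 10uM D-luciferin and 10uM ATP, pH 7.5, pre-dosed with compound.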
NPR1 antag = human Npr1 receptor antagonism | P16066 | HEK293 hNpr1 GloSensor cGMP, ANP-stimulated luminescence | Potency, µM (top dose mostly 46.3 µM), most hits filed as inhibitors | hit rate 1.6% among 76,000; calls by dose curve; further: nearly all actives have a fitted effect of over 60% in size
Target sequence (P16066 whole entry, looked up): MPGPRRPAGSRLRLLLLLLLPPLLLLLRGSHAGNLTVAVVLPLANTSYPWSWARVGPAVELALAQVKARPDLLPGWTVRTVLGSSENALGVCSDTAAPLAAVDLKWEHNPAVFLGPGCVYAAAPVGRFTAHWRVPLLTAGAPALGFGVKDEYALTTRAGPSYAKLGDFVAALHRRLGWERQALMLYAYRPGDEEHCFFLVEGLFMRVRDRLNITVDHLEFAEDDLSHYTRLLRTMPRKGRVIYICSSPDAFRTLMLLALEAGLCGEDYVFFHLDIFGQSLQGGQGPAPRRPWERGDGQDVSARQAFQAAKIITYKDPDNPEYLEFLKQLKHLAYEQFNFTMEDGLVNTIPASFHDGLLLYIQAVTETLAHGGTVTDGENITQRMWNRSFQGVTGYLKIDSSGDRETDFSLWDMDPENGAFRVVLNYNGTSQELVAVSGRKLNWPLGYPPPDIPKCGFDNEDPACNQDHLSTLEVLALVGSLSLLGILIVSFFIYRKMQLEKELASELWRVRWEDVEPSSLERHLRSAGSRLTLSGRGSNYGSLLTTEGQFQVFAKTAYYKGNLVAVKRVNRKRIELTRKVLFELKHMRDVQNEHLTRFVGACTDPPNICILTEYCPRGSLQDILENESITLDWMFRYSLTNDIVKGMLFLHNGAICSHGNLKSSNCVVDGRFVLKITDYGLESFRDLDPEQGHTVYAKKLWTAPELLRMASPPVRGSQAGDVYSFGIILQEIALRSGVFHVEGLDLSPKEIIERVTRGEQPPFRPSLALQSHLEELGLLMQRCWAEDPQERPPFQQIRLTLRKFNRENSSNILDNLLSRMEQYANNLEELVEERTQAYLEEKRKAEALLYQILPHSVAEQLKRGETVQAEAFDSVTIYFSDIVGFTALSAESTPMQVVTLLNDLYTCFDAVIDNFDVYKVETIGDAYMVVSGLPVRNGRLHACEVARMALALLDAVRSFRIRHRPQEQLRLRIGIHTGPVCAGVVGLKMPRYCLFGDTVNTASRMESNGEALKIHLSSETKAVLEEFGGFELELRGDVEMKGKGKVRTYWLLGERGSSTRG
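Compound pre-incubated 30 min at room temperature on GloSensor-loaded HEK293 cells stably carrying hNpr1 and the pGS-40F cGMP biosensor. Stimulation uses hNppA at 0.1 nM final; luminescence is taken at baseline and 20 min post-agonist.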
FLuc SDR no ATP = stabilizes firefly luciferase without ATP | Potency, µM (highest dose often 32.7 µM), hits mostly activators | Purified FLuc-C-HiBiT, Nano-Glo HiBiT luminescence, no ATP | shares compounds with FLuc inh-1 | hit rate 7.8% among 1,300; further: nearly all actives have a fitted effect of over 55% in size
FLuc SDR ATP = firefly luciferase binding stabilization, ATP added. hit rate 8.7% among 1,300. shares compounds with FLuc inh-1. Potency, µM (highest dose often 32.7 µM), usual class: activators. purified FLuc-C-HiBiT + ATP, HiBiT complementation luminescence;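 further: signal reports ligand binding via conformational change of the enzyme rather than luciferase catalysis; nearly all actives have a fitted effect of over 55% in size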
FLuc inh-2 = blocks firefly luciferase enzymatic activity. AID 1963320. shares compounds with FLuc inh-1. purified FLuc-C-HiBiT enzyme, luciferin luminescence. Potency, µM (titrated, usually from 32.7 µM), usual class: inhibitors. hit rate 42% among 1,300; further: nearly all actives have a fitted effect of over 70% in size
A number is an active result; – = inactive; ? = inconclusive; · = no result shown. Unless noted, the call rests on the fitted dose curve; in most records, active means well fitted curve in the direction sought with a large enough effect; inconclusive means small, poorly fitted or top-dose-only effect, or another doubt; inactive means no such curve, though single readings can be large; an effect the other way counts as inactive or inconclusive.

SMILES	HEK cytotox	NIH3T3 tox	FLuc inh-1	NPR1 antag	FLuc SDR no ATP	FLuc SDR ATP	FLuc inh-2
COc1ccc(-c2cc(=O)c3cc(OCC(=O)OC(C)C)ccc3o2)cc1	·	·	·	·	?	?	3.9µM
Cc1ccc(C(=O)Nc2ccc3oc(-c4cccnc4)nc3c2)c(Cl)c1	·	·	·	·	–	–	?
CC(=O)N1CCCN(c2ccc(-c3nc(-c4ccccc4F)no3)cn2)CC1	–	–	13µM	–	–	?	?
COc1cccc(C(=O)N2CCn3c(nnc3-c3ccc(NC(C)=O)cc3)C2)c1	–	–	·	·	·	·	·
CN1CC2(CCN(C(=O)CC3CCCC3)CC2)CC1C(=O)N1CCOCC1 (stereo not drawn)	–	–	·	·	·	·	·
CNC(=O)c1cc(C)nc2onc(C3CCCN(C(=O)c4ccc(Cl)nc4)C3)c12 (stereo not drawn)	–	–	·	·	·	·	·
Cc1cccc(N2Cc3c(ncnc3N3CCN(C)CC3)N(C)CC2=O)c1	–	–	·	·	·	·	·
Cc1cc(NC(=O)c2ccc(CN3CC[C@H](O)C3)cc2)ccc1F	?	?	0.891µM	10µM	?	?	1.97µM
COC(=O)c1ccc2c(c1)/C(=C/c1cc(Br)c(O)c(Br)c1)C(=O)N2	·	·	·	·	–	–	9.89µM
O=C(Nc1ccc(F)cc1)c1ccc2oc(-c3cccnc3)nc2c1	–	–	·	·	·	·	·
CC(C)CNC(=O)N1CCC(CC2CC2)(NS(C)(=O)=O)CC1	–	–	·	·	·	·	·
COCCN1CCNc2cc(-c3cc(Cl)ccc3OC)ncc2C1	?	?	?	–	·	·	·
Cn1c([C@H]2CCN(C3CCCCC3)C2)nc2ccccc21	?	?	7.08µM	–	–	–	?
Cc1ccc(N2C(=O)c3n[nH]c(C)c3C2c2ccc(Cl)cc2)cc1 (stereo not drawn)	·	·	·	·	–	–	?
O=C(Nc1ccccc1)c1nc2c(o1)CCN(Cc1ccccc1)CC2	?	?	1µM	12.6µM	–	?	4.53µM
Cc1ccc(-c2cccc(COc3cnc4c(ccn4CC(=O)O)c3)c2)cc1	?	–	7.94µM	–	–	–	?
O=C(c1ccccn1)N1CCN(Cc2ccccc2-c2cccnc2)CC1	–	–	·	·	·	·	·
COc1cc(Cl)ccc1-c1ccc(COc2ccc3c(cnn3CCC(=O)O)c2)cc1	?	–	50µM	–	–	–	?
COc1ccc(CN2CC3(Cc4ccccc4NC3=O)C2)cc1	–	–	·	·	·	·	·
CCn1cnnc1CC1CCN(C(=O)c2cc(-c3ccc(C)c(C)c3)nc3ccccc23)CC1	?	39.8µM	7.94µM	–	?	?	2.79µM
COc1ccc(-c2cnc(Nc3ccccc3)c3c2CCO3)cn1	?	?	3.55µM	?	–	–	?
Cc1ccc(NC(=O)N2CCCC(c3noc(COc4ccccc4)n3)C2)cc1C (stereo not drawn)	?	?	3.98µM	–	–	–	8.81µM
CC(=O)N1CCC(N2C(=O)c3c(c(C)nn3-c3ccccc3)C2C)C1 (stereo not drawn)	–	?	·	·	·	·	·
COc1ccc(OCC(=O)Nc2ccc(O)c(-c3nc4ccccc4s3)c2)cc1	·	·	·	·	–	–	–
CCCCNc1nc(N)c2[nH]c(=O)n(Cc3ccc(OCCN(C)C)nc3)c2n1	·	·	·	·	–	–	–
SMILES	HEK cytotox	NIH3T3 tox	FLuc inh-1	NPR1 antag	FLuc SDR no ATP	FLuc SDR ATP	FLuc inh-2
CN(C)c1ccc(NC(=O)c2ccc3c(c2)N(C)C2CCCCN2C3=O)cc1 (stereo not drawn)	?	?	2.8µM	–	–	–	?
O=C(Nc1cc(-c2nc3ccccc3s2)ccc1Cl)c1cc2ccccc2o1	·	·	·	·	–	–	–
Cc1cccc(CNC(=O)Cc2csc3ccccc23)c1	·	·	·	·	–	–	–
CCC(C)NC(=O)c1ccccc1-c1ccc(OC)nn1 (stereo not drawn)	–	–	·	·	·	·	·
COc1cccc(C(=O)NCCn2ccn3nc(-c4ccc(C)cc4C)cc3c2=O)c1OC	?	?	5.6µM	–	–	–	9.9µM
O=C(NCCc1cnc[nH]1)c1ccc2nc(-c3ccc(F)cc3)cn2c1	?	?	10µM	–	–	–	?
CNC(=O)c1cc(C2CC2)nc2onc(C3CCN(C(=O)c4ccc(OC)cc4)CC3)c12	?	–	·	·	·	·	·
COc1cc(CNC(=O)[C@@H]2C[C@@H](c3ccc(F)cc3)N(Cc3ccccc3)C2)cc(OC)c1	?	–	–	–	·	·	·
COCCN1C[C@H]2COc3ccccc3[C@H]2N(C(=O)c2ccccc2OC)CCC1=O	–	?	·	·	·	·	·
COc1ccc(NC(=O)[C@@H]2C[C@@H](c3ccc(F)cc3)N(Cc3ccccc3)C2)cn1	?	–	–	?	·	·	·
O=C(COc1ccccc1[N+](=O)[O-])Nc1cccc(-c2nc3ccccc3s2)c1	·	·	·	·	–	–	–
COc1ccc(-c2cc(N3CCCC(NC(=O)c4ccc5ncccc5c4)C3)n[nH]2)cc1 (stereo not drawn)	?	?	3.16µM	–	–	–	3.94µM
CC(C)(C)CC(=O)N[C@H]1CC(C)(C)[C@@H]2C[C@@](C)(O)CC[C@]12CCC(=O)NCCc1c[nH]c2ccccc12	–	?	–	–	·	·	·
c1cncc(Nc2cc3c(cn2)CN(CC2CCOCC2)CCN3)c1	–	?	?	–	·	·	·
Cc1ccc(C(=O)NC2CCN(c3ccc4nnc(C5CC5)n4n3)C2)cc1 (stereo not drawn)	–	–	·	·	·	·	·
O=C(Nc1ccccc1)N1CCc2nc(C3CC3)nc(-c3ccc(Cl)cc3)c2C1	?	?	–	–	–	–	–
CN1Cc2ccc(Nc3ccccc3)nc2C(C)(C(=O)NCCc2ccccn2)C1 (stereo not drawn)	?	?	–	–	·	·	·
CC(C)(C)C(=O)N1CCCC2(COc3ccccc3[S+](=O)([O-])N2)C1 (stereo not drawn)	–	–	·	·	·	·	·
O=C(C1CCCN1C(=O)c1ccccc1F)N1CCC(N2CCOCC2=O)CC1 (stereo not drawn)	–	–	·	·	·	·	·
Cc1ccc2oc([C@H]3CCN(Cc4ccccn4)C3)nc2c1	?	?	?	–	·	·	·
COCC1CN(C2CCC2)CC12CCN(C(=O)Cc1cccc(OC)c1)CC2 (stereo not drawn)	?	?	–	–	·	·	·
Oc1cc(-c2nc3ccccc3s2)cc2c1OCCN(Cc1cccn1-c1ncccn1)C2	·	·	·	·	–	–	–
Cc1ccc(-n2nc(C)c([C@H]3C=C[C@@H](O)C3)c2C)cc1Cl	?	?	1.12µM	17.8µM	–	?	12.8µM
COCC(=O)N1CCc2nc(C)nc(-c3ccc(OC)cc3)c2C1	–	–	–	–	–	–	–
Cc1ccc(C(=O)Nc2cccc(C(=O)O)c2)cc1S(=O)(=O)N1CCCC1	·	·	·	·	?	0.0785µM	0.0881µM
